PubChem BioAssay AID1159580 (chemical genetic matrix, 2015)
Values joined by “and” are separate entries in the source; they are usually repeats but may differ in a detail not shown here. Equal entries are not always repeated. Among all 5,500 compounds or so, about 2,000 (36%) were called active. Roughly 18% stayed inconclusive and do not appear here. The list shows a part of the results. Unmarked numbers belong to inactive results. Rule as the data show it: active = normalized growth mostly below about 0.91 (no sharp cut-off); inconclusive = no clear call, values can overlap the other calls; inactive = mostly above about 0.92.

Assay: chemical genetic growth profiling, strain panel (AID 1159580);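 also: tested at 20 µM; growth read once vehicle control cultures reached saturation at 30 °C; 1 = growth at the plate median or of vehicle wells; lower values mean less growth of the strain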
Details: S. cerevisiae deletion strains, growth OD

CC(=O)[C@@]1(O)CCC2C3CCC4=CC(=O)CC[C@]4(C)C3CC[C@@]21C (stereo partly drawn)
normalized growth (locus YAL021C, strain ccr4, stronger effect = lower value): 0.99
normalized growth (locus YAL026C, strain drs2, stronger effect = lower value): 0.992
normalized growth (locus YAL030W, strain snc1, stronger effect = lower value): 0.998
normalized growth (locus YBL061C, strain skt5, stronger effect = lower value): 0.991
normalized growth (locus YBR009C, strain hhf1, stronger effect = lower value): 0.995
normalized growth (locus YBR021W, strain FUR4, stronger effect = lower value): 1.01
normalized growth (locus YBR023C, strain chs3, stronger effect = lower value): 0.995
normalized growth (locus YBR171W, strain sec66, stronger effect = lower value): 0.985
normalized growth (locus YBR229C, strain ROT2, stronger effect = lower value): 0.993
normalized growth (locus YBR231C, strain swc5, stronger effect = lower value): 0.999
normalized growth (locus YBR279W, strain paf1, stronger effect = lower value): 0.986
normalized growth (locus YCL011C, strain gbp2, stronger effect = lower value): 0.997
normalized growth (locus YCL016C, strain dcc1, stronger effect = lower value): 0.992
normalized growth (locus YCL029C, strain bik1, stronger effect = lower value): 1.01
normalized growth (locus YCL061C, strain MRC1, stronger effect = lower value): 0.987
normalized growth (locus YCL069W, strain vba3, stronger effect = lower value): 0.996
normalized growth (locus YCR088W, strain abp1, stronger effect = lower value): 0.988
normalized growth (locus YDL005C, strain med2, stronger effect = lower value): 0.975
normalized growth (locus YDL035C, strain GPR1, stronger effect = lower value): 1.01
normalized growth (locus YDL040C, strain nat1, stronger effect = lower value): 0.993
normalized growth (locus YDL074C, strain BRE1, stronger effect = lower value): 1.04
normalized growth (locus YDL101C, strain DUN1, stronger effect = lower value): 0.996
normalized growth (locus YDL134C, strain PPH21, stronger effect = lower value): 0.99
normalized growth (locus YDL185W, strain tfp1, stronger effect = lower value): 1.01
normalized growth (locus YDL192W, strain arf1, stronger effect = lower value): 0.992
normalized growth (locus YDR001C, strain nth1, stronger effect = lower value): 0.989
normalized growth (locus YDR069C, strain doa4, stronger effect = lower value): 0.996
normalized growth (locus YDR101C, strain arx1, stronger effect = lower value): 1.04
normalized growth (locus YDR137W, strain rgp1, stronger effect = lower value): 0.815 (active)
normalized growth (locus YDR159W, strain sac3, stronger effect = lower value): 0.931
normalized growth (locus YDR162C, strain NBP2, stronger effect = lower value): 0.977
normalized growth (locus YDR195W, strain ref2): 0.995
normalized growth (locus YDR297W, strain sur2, stronger effect = lower value): 0.994
normalized growth (locus YDR318W, strain mcm21, stronger effect = lower value): 0.99
normalized growth (locus YDR334W, strain swr1, stronger effect = lower value): 0.992
normalized growth (locus YDR335W, strain msn5, stronger effect = lower value): 1.01
normalized growth (locus YDR388W, stronger effect = lower value): 1.01
normalized growth (locus YDR392W, strain spt3, stronger effect = lower value): 0.891
normalized growth (locus YDR502C, strain sam2, stronger effect = lower value): 1.01
normalized growth (locus YEL003W, strain gim4, stronger effect = lower value): 0.999
normalized growth (locus YEL037C, strain rad23, stronger effect = lower value): 0.993
normalized growth (locus YEL061C, strain CIN8 (second series), stronger effect = lower value): 0.993
normalized growth (locus YEL061C, strain CIN8, stronger effect = lower value): 0.995
normalized growth (locus YER015W, strain faa2, stronger effect = lower value): 0.998
normalized growth (locus YER016W, strain bim1, stronger effect = lower value): 0.99
normalized growth (locus YER110C, stronger effect = lower value): 1.01
normalized growth (locus YER111C, strain swi4, stronger effect = lower value): 0.987
normalized growth (locus YER155C, strain BEM2 (second series), stronger effect = lower value): 0.995
normalized growth (locus YER155C, strain BEM2, stronger effect = lower value): 1
normalized growth (locus YER167W, strain BCK2, stronger effect = lower value): 0.994
normalized growth (locus YFR010W, strain ubp6, stronger effect = lower value): 1.01
normalized growth (locus YGL078C, strain dbp3, stronger effect = lower value): 1.04
normalized growth (locus YGL086W, strain mad1, stronger effect = lower value): 1.03
normalized growth (locus YGL167C, strain pmr1, stronger effect = lower value): 0.983
normalized growth (locus YGL173C, strain kem1, stronger effect = lower value): 0.99
normalized growth (locus YGL227W, strain vid30, stronger effect = lower value): 0.994
normalized growth (locus YGL240W, strain doc1, stronger effect = lower value): 0.989
normalized growth (locus YGL248W, strain PDE1, stronger effect = lower value): 0.985
normalized growth (locus YGL253W, strain hxk2, stronger effect = lower value): 0.997
normalized growth (locus YGR078C, strain PAC10, stronger effect = lower value): 0.991
normalized growth (locus YGR135W, strain pre9, stronger effect = lower value): 0.966
normalized growth (locus YGR252W, strain gcn5, stronger effect = lower value): 1.04
normalized growth (locus YHR013C, strain ard1, stronger effect = lower value): 0.989
normalized growth (locus YHR027C, strain rpn1, stronger effect = lower value): 0.992
normalized growth (locus YHR030C, strain SLT2, stronger effect = lower value): 1 and 0.968
normalized growth (locus YHR079C, strain IRE1 (second series), stronger effect = lower value): 1.01
normalized growth (locus YHR079C, strain IRE1, stronger effect = lower value): 0.983
normalized growth (locus YHR094C, strain hxt1, stronger effect = lower value): 0.999
normalized growth (locus YHR129C, strain ARP1, stronger effect = lower value): 0.993
normalized growth (locus YHR142W, strain chs7, stronger effect = lower value): 0.993
normalized growth (locus YHR200W, strain rpn10, stronger effect = lower value): 1.02
normalized growth (locus YIL066C, strain RNR3, stronger effect = lower value): 0.994
normalized growth (locus YIL073C, strain SPO22, stronger effect = lower value): 1.03
normalized growth (locus YIL125W, strain kgd1, stronger effect = lower value): 1.03
normalized growth (locus YIR030C, strain dcg1, stronger effect = lower value): 1.01
normalized growth (locus YJL092W, strain hpr5, stronger effect = lower value): 0.991
normalized growth (locus YJL095W, strain BCK1 (second series), stronger effect = lower value): 0.992
normalized growth (locus YJL095W, strain BCK1, stronger effect = lower value): 0.96 and 0.984
normalized growth (locus YJL115W, strain asf1, stronger effect = lower value): 0.987
normalized growth (locus YJL129C, strain trk1, stronger effect = lower value): 0.955
normalized growth (locus YJL134W, strain LCB3, stronger effect = lower value): 0.998
normalized growth (locus YJL154C, strain vps35, stronger effect = lower value): 0.987
normalized growth (locus YJL164C, strain tpk1, stronger effect = lower value): 0.985
normalized growth (locus YJL166W, strain qcr8, stronger effect = lower value): 0.998
normalized growth (locus YJL168C, strain set2, stronger effect = lower value): 1
normalized growth (locus YJL187C, strain SWE1 (second series), stronger effect = lower value): 0.994
normalized growth (locus YJL187C, strain SWE1, stronger effect = lower value): 0.997
normalized growth (locus YJR043C, strain POL32, stronger effect = lower value): 1.05
